This assay relates to primary human hepatic stellate cells (donor 1). Description: scaled lipid accumulation score (0 = DMSO-like, 1 = nortriptyline-like); higher = stronger HSC inactivation (lipid re-accumulation), active = hit call of the paper. As to conditions: 48 h.
Setting [1] is: library stock concentration: 10 mM.
Where [2] appears, read: library stock concentration: 3.33 mM.
Setting [3] is: library stock concentration: 1 mM.
The mark [4] stands for this setting: library stock concentration: 80 uM.
The mark [5] stands for this setting: library stock concentration: 400 uM.
The mark [6] stands for this setting: library stock concentration: 2 mM.
The mark [7] stands for this setting: library stock concentration: 100 uM.

The results in this text go back to the supplement of paper PMC9135407.

Where “and” joins values, the source holds several entries; their conditions need not be identical. Identical values can stand only once. Counter-ions that a name gives are not always drawn. The whole screen tested about 5,800 compounds, of which about 620 (11%) showed activity. The full list was thinned out, with actives kept by preference. Unmarked numbers belong to inactive results.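 How the source made its calls: active = score above a cut-off or among the top three wells of a plate; in these data no inactive exceeds 0.85.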

Turning to `C[C@@H]1O[C@@H]1P(=O)(O)O` [Phosphomycin disodium], under setting [1], the “scaled lipid accumulation score” value is at most -0.055.

Regarding `C[C@@H]1O[C@@H]1P(=O)(O)O` [Fosfomycin], under setting [1], the “scaled lipid accumulation score” value was at most 0.

As for `CCN1C(=CC(C)=O)Sc2ccc(OC)cc21`, the “scaled lipid accumulation score” value is at most -0.009 under setting [2] and at most 0 under setting [1].

As for `CCCCCCCCCCC(C)(C)C(=O)Nc1c(OC)cc(OC)cc1OC`, the “scaled lipid accumulation score” value under setting [1] was 0.164 and ≤ -0.001.

`CC/C=C/C/C=C/C/C=C/C/C=C/CCCCC(=O)OC` [Stearidonic Acid methyl ester]: the “scaled lipid accumulation score” value under setting [3] is 0.048.

Turning to `O=C(c1cn(Cc2cncn2Cc2ccc(Br)cc2)cc1-c1cccc2ccccc12)N1CCOCC1`, the “scaled lipid accumulation score” value was at most -0.003 under setting [2] and 0.723 under setting [1].

As for `CNCc1ccc(-c2[nH]c3cc(F)cc4c3c2CCNC4=O)cc1.O=P(O)(O)O`, the “scaled lipid accumulation score” value under setting [1] is 1.47 (active).

Consider `CNCc1ccc(-c2[nH]c3cc(F)cc4c3c2CCNC4=O)cc1.O=P(O)(O)O` [Rucaparib], for which the “scaled lipid accumulation score” value under setting [1] is 1.12 (active).

Take `CNCc1ccc(-c2[nH]c3cc(F)cc4c3c2CCNC4=O)cc1` [Rucaparib]: the “scaled lipid accumulation score” value reads like this: under setting [4], at most 0; under setting [5], at most 0; under setting [6], 0.588.

As to `CNCc1ccc(-c2[nH]c3cc(F)cc4c3c2CCNC4=O)cc1`, the “scaled lipid accumulation score” value under setting [2] was 0.213.

In the case of `CCCCCCCCCCCCCCCCCCCCCCC(=O)OCC` [Ethyl Tricosanoate], the “scaled lipid accumulation score” value under setting [3] is at most 0.

With `CCCCCCCCCSCCCCCCCC(=O)O` [9-Thiastearic Acid], the “scaled lipid accumulation score” value under setting [3] is 0.031.

As for `CN1CCc2nc(C(=O)N[C@@H]3C[C@@H](C(=O)N(C)C)CC[C@@H]3NC(=O)C(=O)Nc3ccc(Cl)cn3)sc2C1` [Edoxaban], the “scaled lipid accumulation score” value is at most -0.009 under setting [2] and 0.008 under setting [1].

As to `CC(=O)N[C@@H](Cc1c[nH]c2ccccc12)C(=O)O` [Acetyltryptophan], the “scaled lipid accumulation score” value under setting [1] was at most 0.

Take `COc1cc(C(O)C(=O)O)ccc1O` (stereo not given): under setting [1], the “scaled lipid accumulation score” value is at most -0.036.

Take `c1nc(CC2CCNCC2)c[nH]1` [Immepip dihydrobromide]: under setting [1], the “scaled lipid accumulation score” value is 0.011.

`CC/C=C/C[C@H](O)/C=C/[C@H]1[C@H](O)CC(=O)[C@@H]1C/C=C\CCCC(=O)O` [17-trans Prostaglandin E3]: under setting [3], the “scaled lipid accumulation score” value was at most 0.

For the compound `Cc1cnc(-c2cnc(NCCNc3ccc(C#N)cn3)nc2-c2ccc(Cl)cc2Cl)[nH]1`, the “scaled lipid accumulation score” value under setting [4] was 0.041; the “scaled lipid accumulation score” value under setting [5] is 0.005; the “scaled lipid accumulation score” value under setting [6] is 0.182; the “scaled lipid accumulation score” value under setting [2] is 0.229; the “scaled lipid accumulation score” value under setting [1] is 0.814.

In the case of `Cc1c[nH]c(-c2cnc(NCCNc3ccc(C#N)cn3)nc2-c2ccc(Cl)cc2Cl)n1.Cl`, under setting [1], the “scaled lipid accumulation score” value is 1.08 (active).

Take `CCCCC[C@H](O)/C=C/[C@H]1C(=O)C[C@H](O)[C@@H]1C/C=C\CCCC(=O)NC(CO)CO` [Prostaglandin D2 serinol amide]: the “scaled lipid accumulation score” value under setting [3] was at most 0.

Regarding `CCCCC/C=C\C/C=C\C/C=C\CC1OC1CCCC(=O)O` (stereo not given) [5,6-Epoxyeicosatrienoic acid], the “scaled lipid accumulation score” value under setting [7] is at most -0.021.

As to `CC[C@@H]([C@H](C)O)n1ncn(-c2ccc(N3CCN(c4ccc(OC[C@@H]5CO[C@@](Cn6cncn6)(c6ccc(F)cc6F)C5)cc4)CC3)cc2)c1=O` [Posaconazole] [listing 1 of 2 here], the “scaled lipid accumulation score” value under setting [2] was 0.134.

As for `CC[C@@H]([C@H](C)O)n1ncn(-c2ccc(N3CCN(c4ccc(OC[C@@H]5CO[C@@](Cn6cncn6)(c6ccc(F)cc6F)C5)cc4)CC3)cc2)c1=O` [Posaconazole] [listing 2 of 2 here], under setting [1], the “scaled lipid accumulation score” value was 0.869 (active).

On to `CCC(C)n1ncn(-c2ccc(N3CCN(c4ccc(OCC5COC(Cn6cncn6)(c6ccc(Cl)cc6Cl)O5)cc4)CC3)cc2)c1=O` (stereo not given) [Itraconazole], for which the “scaled lipid accumulation score” value is, setting by setting: (library stock concentration: 2.8 mM) at most 0; under setting [2], 0.492; under setting [1], 0.522.

Regarding `Cc1cc(C)c(N(Cc2ccccc2)S(=O)(=O)c2ccc(OCCNC(=O)c3cc4ccccc4o3)cc2)c(C(=O)NO)c1`, under setting [1], the “scaled lipid accumulation score” value was at most -0.001.

For the compound `COc1ccc(C(=O)NCc2ccc(OCCN(C)C)cc2)cc1OC`, under setting [1], the “scaled lipid accumulation score” value is 0.061 and 0.313.

Consider `CN(C)Cc1c(C(=O)NCCOc2ccc(C(=O)NO)cc2)oc2ccccc12`, for which the “scaled lipid accumulation score” value was 0.855 (active) under setting [2] and 1.01 (active) under setting [1].

Consider `CC(/C=C1\SC(=S)N(CC(=O)O)C1=O)=C\c1ccccc1` [Epalrestat], for which the “scaled lipid accumulation score” value under setting [2] was at most 0 and the “scaled lipid accumulation score” value under setting [1] is at most 0.

As for `O=C(O)CCCC=CCC1C2CCC(O2)C1CNNC(=O)Nc1ccccc1` (stereo not given), the “scaled lipid accumulation score” value under setting [3] is ≤ 0 and ≤ -0.021.

Take `O=C(O)[C@]1(O)C[C@@H](O)[C@@H](O)[C@H](O)C1` [Quinic acid]: the “scaled lipid accumulation score” value was at most 0.

As to `Cc1c(C(=O)c2ccccc2)c(N)c(-c2ccccc2)n1Cc1ccc(Cl)cc1`, the “scaled lipid accumulation score” value under setting [3] is at most 0.

Consider `CCCCCCCCCCCCCCCCCCOC[C@H](COP(=O)([O-])OCC[N+](C)(C)C)OC(C)=O`, for which the “scaled lipid accumulation score” value under setting [3] is ≤ 0 and ≤ -0.021.

Take `CC(=O)Nc1nc(C)c(-c2ccc(Cl)c(S(=O)(=O)NCCO)c2)s1`: the “scaled lipid accumulation score” value was at most -0.016 under setting [4]; at most -0.016 under setting [5]; at most -0.016 under setting [6]; at most 0 under setting [2]; ≤ 0 and ≤ -0.016 under setting [1].

Turning to `O=c1oc2c(O)c(O)cc3c(=O)oc4c(O)c(O)cc1c4c23` [Ellagic acid], the “scaled lipid accumulation score” value is, setting by setting: under setting [4], at most 0; under setting [5], at most 0; under setting [6], at most 0; under setting [1], at most 0.

With `O=C(c1cccc(Cl)c1F)N1CCN(Cc2cccc(Nc3nccs3)n2)CC1`, the “scaled lipid accumulation score” value was at most 0 under setting [2] and 0.453 under setting [1].

`CN(C)c1ccc(-c2nc3c(N4CCN(CC(=O)Nc5nccs5)CC4)c(Cl)cnc3[nH]2)cc1`: the “scaled lipid accumulation score” value runs as follows: under setting [2], 0.858 (active); under setting [1], 0.949 (active).

As to `CCCCC/C=C/C=C1/C(=O)C=C[C@@H]1C/C=C\CCCC(=O)O` [15-deoxy-.DELTA.12,14-Prostaglandin J2], under setting [3], the “scaled lipid accumulation score” value is at most 0.

Regarding `CSc1ccc(C(=O)c2[nH]c(=O)[nH]c2C)cc1` [Enoximone], the “scaled lipid accumulation score” value under setting [1] is 0.125.

Consider `Cc1cc(NC2CCCCC2)nc(-n2nc(C)cc2C)n1`, for which the “scaled lipid accumulation score” value under setting [1] was at most -0.03.

In the case of `COc1c(C)cnc(Cn2cnc3c(Cl)nc(N)nc32)c1C` [listing 1 of 2 here], the “scaled lipid accumulation score” value under setting [1] was 0.768.

With `COc1c(C)cnc(Cn2cnc3c(Cl)nc(N)nc32)c1C` [listing 2 of 2 here], the “scaled lipid accumulation score” value under setting [2] was 0.885 (active).

For `COc1ccc2[nH]c([S+]([O-])Cc3ncc(C)c(OC)c3C)nc2n1` (stereo not given) [Tenatoprazole], the “scaled lipid accumulation score” value (library stock concentration: 5.8 mM) was 0.081.

For the compound `N#CC(=Cc1cc(Cl)cc(Cl)c1)c1cccnc1`, the “scaled lipid accumulation score” value (library stock concentration: 18.2 mM) was 0.033.

Turning to `CN(C[C@@H]1COCCO1)S(=O)(=O)Nc1ccc2ccc3ncc(-c4cnn(C)c4)cc3c(=O)c2c1`, the “scaled lipid accumulation score” value reads like this: under setting [2], at most 0; under setting [1], at most 0.

With `O.O.O.O.O.O.O.O.O.O.O.O.O.O.O.O.O=S(=O)([O][Al])OC[C@H]1O[C@@](COS(=O)(=O)[O][Al])(O[C@H]2O[C@H](COS(=O)(=O)[O][Al])[C@@H](OS(=O)(=O)[O][Al])[C@H](OS(=O)(=O)[O][Al])[C@H]2OS(=O)(=O)[O][Al])[C@@H](OS(=O)(=O)[O][Al])[C@@H]1OS(=O)(=O)[O][Al]` [Sucralfate sodium (10% w/v in dmso)], the “scaled lipid accumulation score” value (library stock concentration: 900 uM) is at most 0.

As to `COc1ccc2[nH]c(I)c(CCNC(C)=O)c2c1` [2-Iodomelatonin], the “scaled lipid accumulation score” value under setting [1] is 0.011.

Consider `COc1ccc2c(c1)c(C1=C(c3c[nH]c4ccccc34)C(=O)NC1=O)cn2CCCN(C)C`, for which the “scaled lipid accumulation score” value is, setting by setting: under setting [3], 0.018; under setting [2], 0.054 and ≤ 0; under setting [1], 0.706.

Turning to `CN(C)CCCn1cc(C2=C(c3c[nH]c4ccccc34)C(=O)NC2=O)c2ccccc21` [Bisindolylmaleimide I], under setting [2], the “scaled lipid accumulation score” value is 0.663.

As for `CN(C)CCCn1cc(C2=C(c3c[nH]c4ccccc34)C(=O)NC2=O)c2ccccc21` [listing 1 of 2 here], under setting [1], the “scaled lipid accumulation score” value was 1.04 (active).

Turning to `CN(C)CCCn1cc(C2=C(c3c[nH]c4ccccc34)C(=O)NC2=O)c2ccccc21` [listing 2 of 2 here], the “scaled lipid accumulation score” value runs as follows: under setting [2], 0.071; under setting [1], 0.777; (library stock concentration: 12.1 mM) 0.519.

Regarding `CCCCC[C@H](O)/C=C/C=C\C/C=C\C/C=C\CCCC(=O)O`, the “scaled lipid accumulation score” value under setting [7] was at most -0.02.

Regarding `COc1nc(C)cnc1NS(=O)(=O)c1cccnc1-c1ccc(-c2nnco2)cc1` [Zibotentan (ZD4054)], the “scaled lipid accumulation score” value reads like this: under setting [2], at most 0; under setting [1], at most 0.

Turning to `OCC(O)C(O)CO` (stereo not given) [Erythritol], the “scaled lipid accumulation score” value was at most 0 under setting [2] and at most -0.001 under setting [1].

With `CNCCCN1c2ccccc2CCc2ccccc21.Cl` [Desipramine hydrochloride] [listing 1 of 2 here], the “scaled lipid accumulation score” value was 0.887 (active).

In the case of `CNCCCN1c2ccccc2CCc2ccccc21` [Desipramine hydrochloride], the “scaled lipid accumulation score” value (library stock concentration: 6.6 mM) was 0.471 and the “scaled lipid accumulation score” value under setting [1] is 0.667.

As to `CNCCCN1c2ccccc2CCc2ccccc21.Cl`, the “scaled lipid accumulation score” value under setting [1] was 0.969 (active).

Consider `CNCCCN1c2ccccc2CCc2ccccc21.Cl` [Desipramine hydrochloride] [listing 2 of 2 here], for which, under setting [1], the “scaled lipid accumulation score” value is 1.15 (active).

`CCCCC1CCC(c2nc(-c3ccncc3)no2)CC1` (stereo not given): the “scaled lipid accumulation score” value under setting [3] is 0.03 and the “scaled lipid accumulation score” value under setting [1] was at most -0.001.

Turning to `CC(C)N(C[C@H]1O[C@@H](n2cnc3c(N)ncnc32)[C@H](O)[C@@H]1O)[C@H]1C[C@@H](CCc2nc3cc(C(C)(C)C)ccc3[nH]2)C1`, the “scaled lipid accumulation score” value is at most 0 under setting [2] and 0.467 under setting [1].

As for `CC(C)OC(=O)OCOP(=O)(CO[C@H](C)Cn1cnc2c(N)ncnc21)OCOC(=O)OC(C)C` [Tenofovir Disoproxil Fumarate], the “scaled lipid accumulation score” value under setting [2] was at most 0 and the “scaled lipid accumulation score” value under setting [1] was at most 0.

As for `CCc1c(Cl)c(O)c(Cl)c(O)c1C(=O)O[C@H]1[C@H](O)[C@H](OC)[C@H](OC/C2=C\C=C\C[C@H](O)/C(C)=C/[C@H](CC)[C@@H](O[C@@H]3OC(C)(C)[C@@H](OC(=O)C(C)C)[C@H](O)[C@@H]3O)/C(C)=C/C(C)=C/C[C@@H]([C@@H](C)O)OC2=O)O[C@@H]1C` [Fidaxomicin], the “scaled lipid accumulation score” value is at most 0 under setting [2] and 0.125 under setting [1].
